Results from PubChem BioAssay (NCATS).
Records with an inconclusive call do not appear. Calls of active or inactive are those of the source. The call rests on the fitted dose curve; in most records, active means well fitted curve in the direction sought with a large enough effect; inconclusive means small, poorly fitted or top-dose-only effect, or another doubt; inactive means no such curve, though single readings can be large; an effect the other way counts as inactive or inconclusive.

Tests used:
[1] = Cellular Toxicity (caspase-3) BJ (AID 658); settings: BJ fibroblasts, luminescence; Potency: caspase-3 activation; series mostly up to 91.7 µM
Summary of the method: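 BJ human foreskin fibroblasts, 1000 cells/well, treated 16 hours at 37 °C in complete medium; caspase 3/7 activity by Caspase-Glo luminescence after 1 hr at room temperature. Normalized to DMSO and 10 uM staurosporine; AC50 from Hill fits.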

[2] = Cellular Toxicity (caspase-3) MRC-5 (AID 659); settings: MRC-5 cells, luminescence, normalized: DMSO 0%, 10 µM staurosporine 100%; series mostly up to 91.7 µM
Summary of the method: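 MRC-5 human normal lung fibroblasts, 1500 cells/well, treated 16 h at 37 °C in complete medium. Caspase 3/7 measured by Caspase-Glo luminescence after 1 h at room temperature. Normalized to DMSO and 10 uM staurosporine; AC50 from Hill fit.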

[3] = Cellular Toxicity (caspase-3) Mesangial (AID 660); settings: mesangial cells, normalized: DMSO 0%, 100 µM tamoxifen 100%; series mostly up to 91.7 µM;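 further: combined caspase 3 and 7 activity read by Caspase-Glo luminescence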
Summary of the method: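 Concentration-response qHTS: compound-induced rise in caspase 3/7 luminescence in human mesangial cells after 16 h, normalized to DMSO and 100 uM tamoxifen controls.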

[4] = Cellular Toxicity (caspase-3) SK-N-SH (AID 661); settings: SK-N-SH caspase-3 activation, qHTS, DMSO as zero, staurosporine as full; series mostly up to 91.7 µM
Summary of the method: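 Caspase 3/7 activation is measured as a luminescence increase from aminoluciferin released by substrate cleavage in SK-N-SH cells after 16 hr compound treatment; values are AC50 from concentration-response curves.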

[5] = Cellular Toxicity (caspase-3) H-4-II-E (AID 663); settings: H-4-II-E rat hepatoma; Potency: caspase-3 activation; series mostly up to 92.2 µM;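 further: cells exposed to compound for 16 hr before readout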
Summary of the method: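 Rat hepatoma H-4-II-E cells (1500/well) plated 5 hr, then exposed to compound titrations for 16 hr at 37 °C. Caspase-Glo 3/7 luminescence read after 20 min at RT; data normalized to DMSO and 100 uM tamoxifen, AC50 from Hill fits.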

[6] = Cellular Toxicity (caspase-3) Hek293 (AID 664); settings: HEK293 caspase-3 activation, DMSO = 0%, 100 µM tamoxifen = 100%; at 92.2 µM (top of the series);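 further: cells exposed to compound for 16 h at 37 °C before readout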
Summary of the method: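 Activation of caspase-3/7 is measured as increased luminescence from cleaved peptide-aminoluciferin substrate in HEK293 cells treated 16 hours at 37 °C. AC50 values come from Hill-equation fits of concentration-response data.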

[7] = Cellular Toxicity (caspase-3) N2a (AID 665); settings: N2a cells, luminescence, normalized: DMSO 0%, 10 µM staurosporine 100%; series mostly up to 92.2 µM;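 further: compound exposure lasted 16 h at 37 °C before readout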
Summary of the method: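 Plated mouse neuroblastoma N2a cells received titrated compounds for 16 h in complete medium. Caspase activity was then detected with a peptide-aminoluciferin luminescent reagent.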

[8] = Cellular Toxicity (caspase-3) NIH 3T3 (AID 666); settings: NIH 3T3 caspase-3 activation, apoptosis/toxicity, 0% DMSO, 100% is 100 µM tamoxifen; series mostly up to 92.2 µM;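 further: 0% = DMSO basal and 100% = 100 µM tamoxifen stimulation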
Summary of the method: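 Concentration-response qHTS in NIH 3T3 mouse fibroblasts scores caspase-3/7 activation as rising luminescence after 16 hr compound exposure. Signals are scaled between DMSO-only and 100 uM tamoxifen.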

[9] = Cellular Toxicity (caspase-3) Renal Proximal Tubule (AID 667); settings: renal proximal tubule cells, primary cells freshly taken from rat; Potency: caspase-3 activation; series mostly up to 91.7 µM;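 further: cells exposed to compound for 16 hours at 37 °C before detection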
Summary of the method: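 Caspase-Glo 3/7 read-out, rat primary kidney proximal tubule cells. Compound exposure 16 h, 37 °C; detection after 1 h at RT. Activity scaled to DMSO and 10 uM staurosporine.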

[10] = target: Cytochrome P450 2C9 (Homo sapiens) (UniProt P11712); test: qHTS Assay for Inhibitors and Substrates of Cytochrome P450 2C9 (AID 883); settings: recombinant CYP2C9, luciferin-H luminescence, 60 min; series mostly up to 11.4 µM; further: on the % scale 0 is the no-effect control and ±100 the full control effect; nearly all actives have a fitted effect of over 60% in size
Summary of the method: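 10nM CYP2C9 + 100uM Luciferin-H (=KM), 25mM KPO4; cpd 10 min 37C; NADPH regen, 60 min 37C; stop/detect with P450 Glo-Buffer 20 min; luminescence. Norm. to 57uM sulphaphenazole as full inhibition.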

[11] = target: Cytochrome P450 3A4 (Homo sapiens) (UniProt P08684); test: qHTS Assay for Activators of Cytochrome P450 3A4 (AID 885); settings: recombinant CYP3A4, Luciferin-PPXE luminescence, 60 min; series mostly up to 11.4 µM; further: nearly all actives have a fitted effect of over 65% in size
Summary of the method: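 Steps: enzyme/substrate mix dispensed; compound added, 10 min RT; NADPH regeneration solution added, 60 min RT; luciferin detection buffer stops reaction; 20 min later luminescence measured.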

[12] = target: Cytochrome P450 2D6 (Homo sapiens) (UniProt P10635); test: qHTS Assay for Inhibitors and Substrates of Cytochrome P450 2D6 (AID 891); settings: recombinant CYP2D6, luciferin-ME EGE luminescence; series mostly up to 11.4 µM;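 further: luciferin methyl ether substrate demethylated by CYP2D6 with NADPH regeneration; on the % scale 0 is the no-effect control and ±100 the full control effect; nearly all actives have a fitted effect of over 60% in size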
Summary of the method: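 Human CYP2D6 (5 nM) with 30 uM Luciferin-ME EGE (at Km) in 100 mM KPO4, compound preincubated 10 min, then NADPH regeneration system for 60 min at room temperature. Luciferin read by luminescence; normalized to 1.43 uM quinidine.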

[13] = target: Cytochrome P450 2C19 (Homo sapiens) (UniProt P33261); test: qHTS Assay for Inhibitors and Substrates of Cytochrome P450 2C19 (AID 899); settings: recombinant CYP2C19, luciferin-H EGE luminescence; series mostly up to 11.4 µM; further: on the % scale 0 is the no-effect control and ±100 the full control effect; nearly all actives have a fitted effect of over 60% in size
Summary of the method: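 Luminescent read-out of luciferin formed from Luciferin-H EGE (10uM, equal to KM). Enzyme 5nM in 50mM KPO4; compound added, 10 min at 37C, then NADPH regenerating system for 60 min at 37C. Full inhibition defined by 57uM ketoconazole.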

[14] = MultiTox-Fluor Cytotoxicity Assay - LYMP1-001 - Dead Cells (AID 946); settings: LYMP1-001 lymphoblastoid cells, dead-cell protease fluorescence; series mostly up to 92.2 µM
Summary of the method: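 Seed 2500 LYMP1-001 cells/well, incubate 5 hr at 37 C; add compound, 16 hr at 37 C; add MultiTox-Fluor reagent, 60 min RT; read dead-cell fluorescence Ex/Em=485/520. Normalize to DMSO and 15 uM tetraoctylammonium bromide.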

[15] = MultiTox-Fluor Cytotoxicity Assay - LYMP1-001 - Live Cells (AID 947); settings: LYMP1-001 lymphoblastoid cells, live-cell protease fluorescence viability; series mostly up to 92.2 µM;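 further: 0% = DMSO only and full inhibition = tetraoctylammonium bromide control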
[16] = Cell Viability - LYMP1-002 - Assay at 16 hr (AID 948); settings: LYMP1-002 lymphoblastoid cell viability; series mostly up to 92.2 µM;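 further: 0% = DMSO alone and full effect = 92 µM tetraoctylammonium bromide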
Summary of the method: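 In this qHTS, lymphoblastoid LYMP1-002 cells (human) receive compounds for 16 hr at 37 C. Viability is taken from CellTiter-Glo ATP luminescence, and AC50 derives from standard Hill fits.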

[17] = MultiTox-Fluor Cytotoxicity Assay - LYMP1-002 - Live Cells (AID 955); settings: LYMP1-002 lymphoblastoid live-cell protease fluorescence viability; series mostly up to 46.1 µM; further: on the % scale 0 is the no-effect control and ±100 the full control effect
Summary of the method: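 Cytotoxicity in the human lymphoblastoid line LYMP1-002 is measured as loss of live-cell protease activity after 16 h treatment in complete culture medium. AC50 is derived from Hill-equation fits of qHTS concentration-response data.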

[18] = MultiTox-Fluor Cytotoxicity Assay - LYMP1-003 - Dead Cells (AID 961); settings: LYMP1-003 lymphoblastoid cells, dead-cell protease fluorescence; series mostly up to 92.2 µM; further: nearly all actives have a fitted effect of over 70% in size
Summary of the method: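 LYMP1-003 lymphoblastoid, 2500 cells/well, 5 hr settle then 16 hr cpd at 37 C; MultiTox-Fluor reagent 60 min RT; Ex/Em 485/520 dead-cell signal; norm. DMSO = 0%, 15 uM tetraoctylammonium bromide = 100%; Hill AC50.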

[19] = MultiTox-Fluor Cytotoxicity Assay - LYMP1-003 - Live Cells (AID 962); settings: LYMP1-003 lymphoblastoid cells, MultiTox-Fluor live-cell protease fluorescence; series mostly up to 92.2 µM;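 further: 0% = DMSO only and full loss = 92 µM tetraoctylammonium bromide; cytotoxic hits lower the live-cell protease signal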
Summary of the method: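 Cells plated at 2500 per well and incubated 5 hr; compounds added and incubated 16 hr at 37 C; MultiTox-Fluor reagent added for 60 min at room temperature; fluorescence of liberated AFC measured at 405/510 nm.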

[20] = Cell Viability - LYMP1-003 - Assay at 24 hr (AID 963); settings: LYMP1-003 lymphoblastoid cell viability; series mostly up to 92.2 µM;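 further: plate controls were DMSO only for no effect and tetraoctylammonium bromide positive control for full effect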
Summary of the method: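 Acute toxicity in LYMP1-003 lymphoblastoid cells: 24 hr compound treatment at 37 C, ATP measured with CellTiter-Glo after 30 min at room temperature. AC50 derived by fitting the Hill equation to qHTS titrations.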

[21] = Cell Viability - LYMP1-003 - Assay at 40 hr (AID 964); settings: LYMP1-003 lymphoblastoid viability; series mostly up to 92.2 µM; further: on the % scale 0 is the no-effect control and ±100 the full control effect; nearly all actives have a fitted effect of over 60% in size
Summary of the method: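 This qHTS cytotoxicity screen treats human lymphoblastoid cells (LYMP1-003) with compounds for 40 hr and quantifies cellular ATP via luciferase luminescence.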

[22] = Cell Viability - LYMP2-004 (AID 966); settings: LYMP2-004 lymphoblastoid cell viability, qHTS; series mostly up to 92.2 µM;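 further: plate controls were DMSO only for no effect and tetraoctylammonium bromide control for full effect; nearly all actives have a fitted effect of over 65% in size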
Summary of the method: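 Acute toxicity is scored as a concentration-dependent drop in intracellular ATP, quantified by luciferase luminescence, in human lymphoblastoid cells exposed to compound for 24 hr. AC50 derives from Hill-equation modelling.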

[23] = Cell Viability - LYMP2-005 (AID 967); settings: LYMP2-005 lymphoblastoid cell viability; series mostly up to 92.2 µM;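 further: plate controls were DMSO only for no effect and 92 µM tetraoctylammonium bromide control for full effect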
Summary of the method: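 Luciferase-based ATP quantitation served as the viability measure in human lymphoblastoid LYMP2-005 cells exposed to test compounds for 24 h at 37 C in complete culture medium. Potency (AC50) was obtained by fitting concentration-response curves with the Hill equation.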

[24] = Cell Viability - LYMP2-009 (AID 968); settings: LYMP2-009 lymphoblastoid cell viability; series mostly up to 92.2 µM;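 further: 0% = DMSO alone and the full-kill end = tetraoctylammonium bromide at 92 µM; nearly all actives have a fitted effect of over 55% in size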
[25] = Cell Viability - LYMP2-011 (AID 969); settings: LYMP2-011 lymphoblastoid cells viability; series mostly up to 92.2 µM
Summary of the method: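 Acute toxicity is scored as a concentration-dependent drop in intracellular ATP of a human lymphoblastoid line after 24 hr treatment. Values are AC50s modeled with the Hill equation.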

Chain of Cytochrome P450 2C19 (Homo sapiens) (P33261 whole entry, looked up): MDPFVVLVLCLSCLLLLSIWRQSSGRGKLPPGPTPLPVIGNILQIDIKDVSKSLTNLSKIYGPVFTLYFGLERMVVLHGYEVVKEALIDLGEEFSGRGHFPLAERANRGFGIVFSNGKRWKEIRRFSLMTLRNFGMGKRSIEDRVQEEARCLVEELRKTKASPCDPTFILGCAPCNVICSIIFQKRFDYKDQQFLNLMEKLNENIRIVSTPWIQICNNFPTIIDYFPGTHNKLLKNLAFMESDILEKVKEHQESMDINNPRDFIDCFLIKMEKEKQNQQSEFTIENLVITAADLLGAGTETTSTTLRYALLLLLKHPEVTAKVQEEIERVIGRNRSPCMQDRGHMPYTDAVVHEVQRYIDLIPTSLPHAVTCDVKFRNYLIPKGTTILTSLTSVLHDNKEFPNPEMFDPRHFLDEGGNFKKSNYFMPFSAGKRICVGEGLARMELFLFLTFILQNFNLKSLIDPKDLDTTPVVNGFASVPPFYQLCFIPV
Chain of Cytochrome P450 2C9 (Homo sapiens) (P11712 whole entry, looked up): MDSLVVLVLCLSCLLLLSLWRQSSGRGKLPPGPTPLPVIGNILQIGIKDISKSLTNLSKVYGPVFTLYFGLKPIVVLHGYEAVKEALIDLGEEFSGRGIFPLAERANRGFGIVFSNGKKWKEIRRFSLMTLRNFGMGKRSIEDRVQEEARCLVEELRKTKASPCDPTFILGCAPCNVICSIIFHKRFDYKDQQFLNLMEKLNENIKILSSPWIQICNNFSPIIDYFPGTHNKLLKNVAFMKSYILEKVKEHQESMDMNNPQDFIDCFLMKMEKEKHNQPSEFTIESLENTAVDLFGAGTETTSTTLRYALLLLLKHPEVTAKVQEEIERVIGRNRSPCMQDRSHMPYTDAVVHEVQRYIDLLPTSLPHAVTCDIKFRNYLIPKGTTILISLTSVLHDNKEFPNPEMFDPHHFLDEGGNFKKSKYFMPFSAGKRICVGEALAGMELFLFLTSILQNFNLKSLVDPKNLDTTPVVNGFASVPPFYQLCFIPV
Chain of Cytochrome P450 2D6 (Homo sapiens) (P10635 whole entry, looked up): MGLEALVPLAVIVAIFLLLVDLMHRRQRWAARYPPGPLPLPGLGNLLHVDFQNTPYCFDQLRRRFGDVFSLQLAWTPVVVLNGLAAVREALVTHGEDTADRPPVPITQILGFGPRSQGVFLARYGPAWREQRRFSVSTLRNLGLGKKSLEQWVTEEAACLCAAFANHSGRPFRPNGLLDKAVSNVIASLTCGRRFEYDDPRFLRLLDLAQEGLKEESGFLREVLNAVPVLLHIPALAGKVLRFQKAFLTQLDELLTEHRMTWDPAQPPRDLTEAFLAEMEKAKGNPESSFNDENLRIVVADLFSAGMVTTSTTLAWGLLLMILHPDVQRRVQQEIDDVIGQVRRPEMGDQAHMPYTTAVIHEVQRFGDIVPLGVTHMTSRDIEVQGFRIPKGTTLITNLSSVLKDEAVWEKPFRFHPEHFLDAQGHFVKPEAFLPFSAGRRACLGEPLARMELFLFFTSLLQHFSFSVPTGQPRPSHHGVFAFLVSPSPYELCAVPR
Chain of Cytochrome P450 3A4 (Homo sapiens) (P08684 whole entry, looked up): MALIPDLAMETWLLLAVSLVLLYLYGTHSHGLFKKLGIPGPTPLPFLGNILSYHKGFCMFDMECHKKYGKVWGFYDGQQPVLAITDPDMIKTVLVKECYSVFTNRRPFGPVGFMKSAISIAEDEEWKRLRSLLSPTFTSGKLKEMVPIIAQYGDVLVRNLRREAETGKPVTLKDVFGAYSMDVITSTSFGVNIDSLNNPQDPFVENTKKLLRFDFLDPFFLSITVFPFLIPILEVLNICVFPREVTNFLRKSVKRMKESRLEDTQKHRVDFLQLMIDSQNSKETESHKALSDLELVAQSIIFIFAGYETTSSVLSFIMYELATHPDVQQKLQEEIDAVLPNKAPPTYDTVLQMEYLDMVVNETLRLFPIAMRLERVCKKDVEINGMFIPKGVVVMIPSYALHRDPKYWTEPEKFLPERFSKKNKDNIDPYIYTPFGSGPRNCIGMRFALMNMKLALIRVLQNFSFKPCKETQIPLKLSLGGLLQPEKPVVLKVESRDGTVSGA

CC(CCC(=O)O)(c1ccc(O)cc1)c1ccc(O)cc1
inactive: Potency [1] | outcome [2] | outcome [3] | outcome [4] | Potency [5] | caspase-3 activation [6] 1.18% | outcome [7] | outcome [8] | Potency [9] | Potency [10] | Potency [11] | Potency [12] | Potency [13] | Potency [14] | Potency [15] | Potency [16] | outcome [17] | Potency [18] | Potency [19] | Potency [20] | Potency [21] | Potency [22] | Potency [23] | Potency [24] | Potency [25]
